Test results taken from PubChem BioAssay (Tox21).
Values joined by “and” are separate entries in the source; they are usually repeats but may differ in a detail not shown here. Equal entries are not always repeated. Records with an inconclusive call do not appear. Entries that show only a call come without a potency. Active and inactive are the calls of the source. The call rests on the fitted dose curve; in most records, active means well fitted activation curve with a large enough effect in the signal ratio in the repeat runs (not every such curve was filed as active); inconclusive means weak or mixed curves, or effect the other way; inactive means no such curve, though single readings can be large or run the other way; the % refers to the signal ratio.

Assay: qHTS assay for small molecule agonists of the antioxidant response element (ARE) signaling pathway (AID 743202)
Details: HepG2 ARE-bla reporter, beta-lactamase FRET, 16 h; series mostly up to 73.3 µM
Source text: U.S. Tox21 Program National Center for Advancing Translational Sciences [NCATS] NIH Chemical Genomics Center [NCGC] U.S. Environmental Protection Agency [EPA] National Institutes of Environmental Health Sciences [NIEHS] National Toxicology Program [NTP] U.S. Food and Drug Administration [FDA] Tox21 Assay Overview: Oxidative stress has been implicated in the pathogenesis of a variety of diseases ranging from cancer to neurodegeneration. The antioxidant response element (ARE) signaling pathway plays an important role in the amelioration of oxidative stress. The CellSensor ARE-bla HepG2 cell line (Invitrogen) can be used for analyzing the Nrf2/antioxidant response signaling pathway. Nrf2 (NF-E2-related factor 2) and Nrf1 are transcription factors that bind to AREs and activate these genes. The CellSensor ARE-bla Hep G2 cell line contains a beta-lactamase reporter gene under control of the Antioxidant Response Element (ARE) stably integrated into HepG2 cells. The activation of the report gene under culture conditions can be detected by fluorescence intensity. This cell line has been used to screen the Tox21 10K compound library to identify agonists that induce oxidative stress.
Tox21 Assay Protocol Summary: The ARE-bla cells were dispensed at 2,000 cells/5 ul/well in 1536-well black wall/clear bottom plates using a Multidrop dispenser. After the assay plates were incubated at a 37 C/5% CO2 incubator for 5 hours, 23 nL of compounds dissolved in DMSO, positive controls or DMSO only was transferred to the assay plate by a pin tool. The plates were incubated at 37 C for 16 hours. After 1 uL of LiveBLAzer B/G FRET substrate was added using a Flying Reagent Dispenser, the plates were incubated at room temperature for 2 hours, and fluorescence intensity was measured by an Envision plate reader.
Potency means the concentration at half of the fitted maximal effect.

| SMILES | Potency |
| --- | --- |
| CC(=O)c1cc(C(C)(C)C)cc2c1CCC2(C)C | inactive |
| CC[C@H]1C[C@@H]2C[C@H]3c4[nH]c5ccc(OC)cc5c4CCN(C2)[C@@H]13 | inactive |
| c1ccc2c(c1)OCC(C1=NCCN1)O2 (stereo not given) | 13.3 µM (active) |
| CC1(c2ccc(Oc3ccccc3)cc2)OC(=O)N(Nc2ccccc2)C1=O (stereo not given) | 0.615 µM (active) |
| Fc1ccc(Oc2ccnc3cc(Cl)cc(Cl)c23)cc1 | 12.2 µM (active) |
| CN(C)c1ccc(N=Nc2ccccc2)cc1 | 8.64 µM (active) |
| FC(Cl)(Cl)Cl | inactive |
| CN(C)C(=S)[S-].CN(C)C(=S)[S-].[Cu+2] | 1.49 µM (active) |
| CC(C)OC(=O)C(O)(c1ccc(Cl)cc1)c1ccc(Cl)cc1 | inactive |
| CC(C)C1CCC(Cc2ccc(Cl)cc2)C1(O)Cn1cncn1 (stereo not given) | 15.2 µM (active) |
| C[C@]12Cc3nonc3C[C@@H]1CC[C@@H]1[C@@H]2CC[C@@]2(C)[C@H]1CC[C@]2(C)O | 8.41 µM (active) |
| O=C(CCl)Nc1ccccc1 | 4.33 µM (active) |
| CCN | inactive |
| CCCCCCCCCBr | inactive |
| O=c1[nH]c2ccccc2n1CCCN1CCC(n2c(=O)[nH]c3cc(Cl)ccc32)CC1 | inactive |
| CC1(C)C(/C=C(\Cl)C(F)(F)F)C1C(=O)OC(C#N)c1cccc(Oc2ccccc2)c1 (stereo not given) | inactive |
| CC(C)(C)c1cc([N+](=O)[O-])cc(C(C)(C)C)c1O | inactive |
| CC(c1ccc(O)cc1)c1ccc(O)cc1 | 25.6 µM (active) |
| N#CNC#N | inactive |
| BrCBr | inactive |

| SMILES | Potency |
| --- | --- |
| COc1ccc(OC)c(CC(C)N)c1 (stereo not given) | inactive |
| CC(=O)Nc1ccc2c(c1)Cc1ccccc1-2 | 27.7 µM (active) |
| CC(C)CCCCCOC(=O)c1ccccc1C(=O)OCCCCCC(C)C | inactive |
| CC(=O)O[C@H]1CC[C@@]2(C)C(=CC[C@@H]3[C@@H]2CC[C@]2(C)C(=O)CC[C@@H]32)C1 | 48.6 µM (active) |
| c1ccc(OCC2CO2)cc1 (stereo not given) | inactive |
| BrC(Br)Br | inactive |
| Nc1ccccc1C(=O)Oc1ccc2ccccc2c1 | 21.7 µM (active) |
| CC(C)[C@H](C(=O)O[C@H](C#N)c1cccc(Oc2ccccc2)c1)c1ccc(Cl)cc1 | inactive |
| N#CCCSCCC#N | inactive |
| O=C1NCN(c2ccccc2)C12CCN(CC1COc3ccccc3O1)CC2 (stereo not given) | inactive |
| CC1(C)[C@H](C(=O)O[C@H](C#N)c2cccc(Oc3ccccc3)c2)[C@@H]1/C=C(\Cl)C(F)(F)F | inactive |
| CNC(C)Cc1ccc2c(c1)OCO2 (stereo not given) | inactive |
| CC(C)OS(C)(=O)=O | inactive |
| CCN(CC)c1c([N+](=O)[O-])cc(C(F)(F)F)c(N)c1[N+](=O)[O-] | inactive |
| CCOc1cc(C(C)(C)C)ccc1C1COC(c2c(F)cccc2F)=N1 (stereo not given) | 5.88 µM (active) |
| O=C/C(Cl)=C(/Cl)C(=O)O | 38.5 µM (active) and 27.3 µM (active) |
| COc1cc(N)c(Cl)cc1C(=O)NC1CN2CCC1CC2 (stereo not given) | inactive |
| O=CC(Br)(Br)Br | 1.72 µM (active) |
| O=[N+]([O-])c1c2ccccc2cc2ccccc12 | 21.4 µM (active) |
| CN(C)C1CSSSC1 | 34.3 µM (active) |
